Source: PubChem BioAssay (several laboratories)
Shown are actives, neighbours in structure and some others; about 32% of the full set was active somewhere.
CYP2C9 inhib: blockers of cytochrome P450 2C9 activity – biochemical, luminescence, ADME assay, primary screen; P11712; CYP2C9 Supersomes, luciferin-H conversion; inhibition, % at 5 µM; 96,000 compounds, 20% hits;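 active = blocking of liver enzyme CYP2C9 beyond about 50% at 5 µM, limit read from the data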
CYP2C19 inhib: blockers of cytochrome P450 2C19 activity – biochemical, luminescence, ADME assay, primary screen; CYP2C19 Supersomes, luciferin-H EGE luminescence, 30 min; 96,000 compounds, 21% hits; P33261; inhibition, % at 5 µM;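 active = CYP2C19 inhibition above a set limit at 5 µM in the primary screen, cut at about 50% in these data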;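 also: plate controls were negative control wells for no effect and 2.5 mM tranylcypromine positive control for full effect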
Target sequence (P33261 whole entry, looked up): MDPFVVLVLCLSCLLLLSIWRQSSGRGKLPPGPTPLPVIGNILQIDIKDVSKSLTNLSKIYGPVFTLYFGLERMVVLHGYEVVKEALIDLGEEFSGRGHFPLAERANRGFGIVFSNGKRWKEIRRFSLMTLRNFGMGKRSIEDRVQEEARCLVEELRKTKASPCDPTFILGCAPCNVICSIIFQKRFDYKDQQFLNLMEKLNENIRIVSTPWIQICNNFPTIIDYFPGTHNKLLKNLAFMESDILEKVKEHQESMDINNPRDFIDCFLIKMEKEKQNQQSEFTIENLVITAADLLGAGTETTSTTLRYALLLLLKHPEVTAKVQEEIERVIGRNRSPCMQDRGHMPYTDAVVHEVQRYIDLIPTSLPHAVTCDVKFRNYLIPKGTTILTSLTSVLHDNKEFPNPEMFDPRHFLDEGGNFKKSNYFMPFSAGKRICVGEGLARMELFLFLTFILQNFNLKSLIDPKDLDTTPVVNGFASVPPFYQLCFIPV
PostGolgi ctrl: growth inhibition of yeast control strain, primary screen, counter-screen for post-Golgi transport modulator project; efflux-deficient yeast background strain, growth absorbance A615, 16 h; 98,000 compounds, 5% hits; inhibition, % at 10 µM
PostGolgi yeast: phenotypic screen on post-Golgi transport, primary screen; post-Golgi transport phenotypic cell assay; inhibition, % at 10 µM; 98,000 compounds, 0.9% hits; AID 739, 2007;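 also: yeast cells grown in 1536-well plates; yeast grown about 18 h at 30C before absorbance read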
CYP2C19 activ: human CYP2C19 activators, primary screen, biochemical, luminescence | 96,000 tested, under 10 active | recombinant CYP2C19, luciferin-H EGE luminescence; stronger effect = higher value; 0 = fully inhibited enzyme, 1 = untreated enzyme | activation factor at 5 µM | Cytochrome P450 2C19 (Homo sapiens), P33261 | AID 1025, 2008;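 active = activation factor of at least 2 at 5 µM in the primary screen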;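 also: 0 = wells with 2.5 mM tranylcypromine and 1 = vehicle-only wells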
CYP2C9 activ: human CYP2C9 activators, primary screen, biochemical, luminescence | recombinant CYP2C9, luciferin-H conversion; stronger effect = higher value; factor 1 = untreated enzyme, 0 = blocked | activation factor at 5 µM | 96,000 compounds, 1.4% hits | AID 1024, 2008;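 active = activation factor of 2 or more for CYP2C9 at a 5 µM dose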;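 also: 0 = sulfaphenazole-blocked wells and 1 = vehicle-only wells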
Numbers without * were called inactive; . = no result shown. Rule as the data show it, unless noted: active = inhibition above about 30%; inactive = the rest.

SMILES	CYP2C9 inhib	CYP2C19 inhib	PostGolgi ctrl	PostGolgi yeast	CYP2C19 activ	CYP2C9 activ
C(=N\n1cnnc1)/c1cccc(OCCOc2ccccc2)c1	20.8	80.1*	5.9	6.3	0.2	0.8
O=C(O)Cn1cc(C(=O)c2ccco2)c2ccccc21	-5.1	-7.3	-7.1	20.4	1.1	1.1
CSc1ccc(CNc2ccc(C)c(C)c2)cc1	0.0	98.3*	38.3*	-2.1	0	1
O=C(COC(=O)C1CC(=O)N(c2ccc3c(c2)OCCO3)C1)NC1CCCc2ccccc21 (configuration not stated)	21.4	3.6	4.0	-4.7	1	0.8
COc1ccccc1Cc1noc(-c2cc(Cl)ccc2OC)n1	-133.7	47.5	10.8	-3.0	0.5	2.3*
Cc1ccc(C)c(SCc2noc(C(=O)NC(C)C)c2C(=O)O)c1	71.8*	7.7	15.5	-3.1	0.9	0.3
Clc1ccc(-c2nn3cnnc3s2)c(Cl)c1	29.4	88.6*	11.0	4.9	0.1	0.7
Cc1cc(C)c2c(=O)[nH]c(SCC(=O)NCc3ccccc3)nc2n1	29.6	34.2	-3.6	-1.1	0.7	0.7
CC(C)OC(=O)C(C)Oc1ccc(C(=O)NCCc2ccccc2)cc1 (configuration not stated)	17.6	15.0	2.5	4.3	0.8	0.8
COc1cccc(NS(=O)(=O)c2ccc3[nH]cc(C(=O)NCCN4CCOCC4)c(=O)c3c2)c1	46.4	7.3	5.6	9.2	0.9	0.5
Cc1cccc(NC(=O)CC2C(=O)NCCN2C(=S)Nc2ccccc2)c1 (configuration not stated)	27.9	19.4	-0.3	-1.6	0.8	0.7
O=C(/C=C/c1ccc(Cl)cc1)NCCSc1ccccc1	-1.7	31.9	-10.6	-2.8	0.7	1
Cc1cc(Nc2ccc3ccccc3c2)n2ncnc2n1	11.6	-9.7	2.7	8.2	1.1	0.9
COc1ccc(C(=O)NCCc2cn3ccc(C)cc3n2)cc1	24.4	74.6*	-0.8	0.2	0.3	0.8
C/C(=N/OC(=O)c1ccc(C)cc1)c1cccs1	34.8	23.0	4.5	-23.2	0.8	0.7
CCN(CC)S(=O)(=O)c1ccc2[nH]cc(C(=O)NCCN3CCCCCC3)c(=O)c2c1	-1.1	-8.3	20.8	-4.3	1.1	1
Cn1cc(-c2nnnn2-c2ccc(Cl)cc2)c(=O)c2ccccc21	3.6	19.9	2.8	-1.7	0.8	1
O=C(CSc1ncn[nH]1)NC1CC2CCC1C2 (configuration not stated)	1.4	53.2*	9.8	-2.0	0.5	1
COC(=O)CCC(=O)c1oc2ccccc2c1N	34.9	84.0*	-3.8	-4.4	0.2	0.7
COc1cc(OC)cc(-n2nnnc2SCC(=O)NC2CCCC2)c1	-206.2	13.8	14.1	-2.2	0.9	3.1*
Cc1cccc(NC(=O)N(C)Cc2cccs2)c1	-28.4	44.0	3.1	-8.5	0.6	1.3
COCCN(C(=O)Cn1nnc2ccccc21)C(C(=O)NC1CCCC1)c1cccc(OC)c1OC (configuration not stated)	16.0	7.3	9.8	6.1	0.9	0.8
O=C(NCCCn1ccnc1)c1ccncc1	56.7*	44.9	-2.8	8.3	0.6	0.4
C/C(=N\NC(=O)C1CC1c1ccccc1)c1cccc([N+](=O)[O-])c1 (configuration not stated)	35.6	12.2	2.4	12.8	0.9	0.6
COc1ccc(-c2cc(C(=O)NC(C)C)no2)cc1	2.8	2.1	3.5	-5.5	1	1
SMILES	CYP2C9 inhib	CYP2C19 inhib	PostGolgi ctrl	PostGolgi yeast	CYP2C19 activ	CYP2C9 activ
CC1(C)CC(NC(=O)C23CCC(C)(/C(=N/O)C2)C3(C)C)CC(C)(C)N1 (configuration not stated)	-9.0	-20.6	.	.	1.2	1.1
CN1CCN(CCCNC(=O)c2cn(C3CCCCC3)c(=O)c3c2c2ccccc2n3C)CC1	0.9	34.0	4.7	4.7	0.7	1
Cc1noc(C)c1S(=O)(=O)N1CCCCC1	31.6	11.8	2.2	-17.6	0.9	0.7
COc1ccc(Cl)cc1NC(=O)C1CCCN(S(=O)(=O)c2cccc3nonc23)C1 (configuration not stated)	.	.	1.1	3.1	.	.
CN(C)S(=O)(=O)c1cccc(C(=O)OCC(=O)Nc2sccc2C#N)c1	22.9	-0.5	-1.1	-24.4	1	0.8
COc1ccc2c(c1)c(CCN1C(=O)c3ccccc3C1=O)cn2C(=O)c1ccco1	18.0	13.8	-0.3	-0.5	0.9	0.8
O=C1CSC(c2ccccn2)N1c1ccc(Cl)c(Cl)c1 (configuration not stated)	9.2	63.2*	-6.9	-16.1	0.4	0.9
CCC1=C(OC(=O)c2ccccc2)C(C)(C)C(c2ccccc2)OC1=O (configuration not stated)	16.0	7.6	13.0	-6.9	0.9	0.8
Cc1nn(-c2ccccc2)c(Cl)c1/C=C1\SC(=S)NC1=O	76.0*	3.9	25.9	20.6	1	0.2
COc1cc(/C=c2\sc3nc(-c4ccncc4)nn3c2=O)ccc1OC(C)=O	76.2*	59.9*	11.6	2.0	0.4	0.2
CC1(C)OC(=O)C(=CNC(CCC(N)=O)C(=O)O)C(=O)O1 (configuration not stated)	-6.2	-9.0	-7.0	-10.7	1.1	1.1
FC(F)(F)c1nc(-c2ccncc2)ncc1-c1nnnn1-c1ccccc1	74.3*	100.6*	13.0	2.2	0	0.3
Cn1c(-c2sc3ccccc3c2Cl)n[nH]c1=S	77.0*	52.4*	22.3	9.7	0.5	0.2
O=C(COc1ccc(F)c(Cl)c1)c1ccc[nH]1	12.5	74.3*	7.9	16.6	0.3	0.9
Cc1ccc(S(=O)(=O)N/N=C\c2ccc(C)o2)cc1	19.6	6.1	2.0	16.8	0.9	0.8
COc1cc2c(cc1OC)C(c1cccc([N+](=O)[O-])c1)N(C(=O)c1ccc(F)cc1)CC2 (configuration not stated)	65.3*	81.2*	25.4	-0.5	0.2	0.3
CC(C)Cn1cnc2c(N)nc3ccccc3c21	-2.2	0.7	.	.	1	1
COc1cc2[nH]c(=S)n(CCN3CCOCC3)c(=O)c2cc1OC	8.0	35.2	1.8	-2.0	0.6	0.9
Clc1ccc(Sc2cc(Cl)c(-c3ccccc3)nn2)cc1	65.9*	55.0*	58.8*	-11.6	0.4	0.3
CCCC(=O)NCc1cc(-c2nn(C)c(=O)c3ccccc23)ccc1C	39.5	25.3	14.8	-20.0	0.7	0.6
Cc1ccccc1Oc1cccc(C(=O)/C(C#N)=C/N(C)C)c1	79.1*	89.3*	1.8	21.2	0.1	0.2
C[C@@]12CC(=O)NC1N(C(=O)c1cccc(C(F)(F)F)c1)C(c1ccccc1OC(=O)c1cccc(C(F)(F)F)c1)C2 (some centres not stated)	94.5*	47.9	2.5	16.6	0.5	0.1
CN(CC(=O)N1CCc2ccccc21)S(=O)(=O)c1ccc(Cl)cc1	-167.1	59.5*	16.1	8.2	0.4	2.7*
CC(C)C(NS(=O)(=O)c1cccc2nsnc12)C(=O)Nc1nc2ccc(Cl)cc2s1 (configuration not stated)	-10.1	18.2	46.9*	-0.8	0.8	1.1
